Reference: PubChem BioAssay AID651650 (Sanford-Burnham Center for Chemical Genomics, 2012)

The compounds below were run against Neuropilin-1 (Homo sapiens) (UniProt O14786) (assay: NRP-1 b1b2 CendR peptide binding inhibitors, dose response, biochemical, FP and AlphaScreen panel (AID 651650)). Details: NRP-1 b1b2 / RPARPAR peptide binding, FP or AlphaScreen; run 1, at 100 µM (top of the series).
Sequence of Neuropilin-1 (Homo sapiens) (O14786 whole entry, looked up): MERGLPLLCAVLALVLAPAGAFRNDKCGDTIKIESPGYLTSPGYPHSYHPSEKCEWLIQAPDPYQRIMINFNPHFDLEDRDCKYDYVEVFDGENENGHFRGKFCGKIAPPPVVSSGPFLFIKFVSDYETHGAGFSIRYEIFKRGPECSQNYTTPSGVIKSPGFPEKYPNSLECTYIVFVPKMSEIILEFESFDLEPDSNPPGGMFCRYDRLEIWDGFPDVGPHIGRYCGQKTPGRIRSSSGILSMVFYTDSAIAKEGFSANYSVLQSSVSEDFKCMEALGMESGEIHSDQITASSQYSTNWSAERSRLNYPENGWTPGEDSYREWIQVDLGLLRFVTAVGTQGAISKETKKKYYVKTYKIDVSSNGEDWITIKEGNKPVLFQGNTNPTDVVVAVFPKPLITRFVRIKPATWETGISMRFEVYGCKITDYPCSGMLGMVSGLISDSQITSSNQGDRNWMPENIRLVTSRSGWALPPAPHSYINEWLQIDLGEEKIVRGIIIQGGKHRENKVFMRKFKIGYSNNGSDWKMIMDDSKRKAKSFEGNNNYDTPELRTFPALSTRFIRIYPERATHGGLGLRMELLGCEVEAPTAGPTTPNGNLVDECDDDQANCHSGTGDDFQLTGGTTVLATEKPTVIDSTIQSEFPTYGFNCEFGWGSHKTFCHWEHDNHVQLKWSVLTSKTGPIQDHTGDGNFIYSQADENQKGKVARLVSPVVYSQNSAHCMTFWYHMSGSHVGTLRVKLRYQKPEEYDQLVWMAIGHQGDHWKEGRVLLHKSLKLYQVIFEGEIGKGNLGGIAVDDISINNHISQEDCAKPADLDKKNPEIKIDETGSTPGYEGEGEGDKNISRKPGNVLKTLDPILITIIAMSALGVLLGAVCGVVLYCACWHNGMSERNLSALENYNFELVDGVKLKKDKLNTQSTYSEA

SMILES | inhibition
O=C(CSC1CN(C(c2ccccc2)c2ccccc2)C1)N/N=C/c1ccccc1 | 53.3%
Cc1ccc(NC=C(S(=O)(=O)c2ccccc2)S(=O)(=O)c2ccccc2)cc1 | -22.8%
C=CCn1c(SCC(=O)Nc2ncc(Cc3ccc(Br)cc3)s2)nnc1-c1ccncc1 | 42%
C=C(C)C1CC=C(C)/C(=N\NC(=O)CNc2ccccc2OC)C1 (configuration not stated) | -8.81%
OCCCc1n[nH]c(=S)n1-c1ccccc1 | 31.2%
COc1ccc(Cn2c(C3CC3)nc3ccc(NC(=O)c4cccnc4)cc3c2=O)cc1 | 88.1%
CCC1Nc2ncnc(N3CCCCC3)c2N(Cc2ccc(C)cc2)C1=O (configuration not stated) | 18.8%
CCN(c1ccccc1)S(=O)(=O)c1ccc(C(=O)N(CCCN(C)C)c2nc3cc4c(cc3s2)OCO4)cc1 | 72.6%
Cc1cnccc1CNC(=O)CC1C(=O)NCCN1CC(C)(C)C (configuration not stated) | 57.6%
Cc1nnc(NC(=O)c2ccccc2C(=O)O)s1 | 99.7%
CCc1ccc(C2CC(=O)N(c3cccc(F)c3)C3=C2C(=O)OC3)cc1 (configuration not stated) | 33.7%
CCN(CC)C(=O)CSc1nnc(-c2c[nH]c3ccccc23)o1 | 46.9%
CCC(=O)Nc1cc2c3c(c1)CCC(=O)N3CCC2 | 101%
CC(=O)Nc1ccccc1OCC(=O)N(Cc1ccccc1)C(C)C | 18.2%
NCCCC[C@H]1CN=C(N)N1CCC12CC3CC(CC(C3)C1)C2 | 70.7%
C[C@@H]1CC=C[C@H]2[C@H]1C(=O)N(Cc1ccccc1)[C@H]2c1ccc(/C=C/c2ccccc2)cc1F | 48.3%
O=C1CCC[C@@H]2Cc3nc4cc5c(cc4cc3[C@@H]3CCN1[C@H]23)OCO5 | 30.9%
